Source: PubChem
Only a selection was taken, and hits are over-represented in it overall.
Tg IFNy HTS = blocks Toxoplasma gondii growth in the presence of IFN-gamma. Toxoplasma gondii growth in IFN-gamma-treated host cells; active compounds read low. activity change, negative = inhibition, % (test concentration not listed). 69,000 compounds, 3.8% hits; in the data active means activity change below about -70%, passing the limit was not always enough;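 further: host cells are HeLa cells infected with Toxoplasma gondii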
An asterisk follows results filed as active; i = inactive; ! = a repeat was not active.

SMILES | Tg IFNy HTS
CCN1CCN(CC(=O)N2CCCC(c3cc(=O)n4c(n3)CCCCC4)C2)CC1 (centres undefined) | -0.7
Cc1ccc(CNC(=O)COC(=O)c2cccs2)cc1 | -12.4
Cc1ccnc(CC(C)N(C)C(=O)c2ccc3[nH]ccc3c2)c1 (centres undefined) | 4.3
Cc1cccn2c(=O)c(-c3nn[nH]n3)cnc12 | 2.1
CC(C)(COC(=O)Nc1ccc(Cl)cc1)n1cccc1 | 10.0
COc1ccc2c(c1)NC1(CCN(C(=O)c3ccc(Br)o3)CC1)c1cccn1-2 | -78.6*
Nc1nc(=O)n([C@H]2C[C@H](O)[C@@H](CO)O2)cc1F | -88.7*
O=C(c1cccnc1)N1CC2(CCN(C(=O)c3cscn3)C2)C1 | -38.7
CCc1ccc(NC(=O)c2c(O)c3cccnc3n(-c3cccc(F)c3)c2=O)cc1 | 42.6
CN1CC[C@@H](c2c(O)cc(O)c3c(=O)cc(-c4ccccc4Cl)oc23)[C@@H]1CO | -74.3*
Cc1ccccc1C1CCN(CCNC(=O)c2cn(-c3ccccc3)nn2)C1 (centres undefined) | -11.3
COc1ccc(-n2nc(C(=O)O)nc2C)cc1 | 24.1
CCOC(=O)c1cnc2c(OC)cccc2c1NCc1ccco1 | -24.4
CN1CC(=O)N(c2ccccc2)CC12CCN(S(=O)(=O)Cc1ccccc1)C2 (centres undefined) | -33.6
Cc1cc(C)n(CCCC(=O)Nc2cnc3n2CCCC3)n1 | -0.8
CCOc1ccc(-c2cc3c(=O)n(Cc4nc(-c5ccc(OCC)cc5)oc4C)ccn3n2)cc1 | 38.6
Cc1ccc(Nc2nc(C(=O)NC(C)C)nc3ccccc23)cc1 | -78.8*
Cc1ccc(-c2cn[nH]c2C2CCCN(C(=O)c3c[nH]c(=O)cn3)C2)cc1 (centres undefined) | -20.2
CCOc1ccccc1C(=O)NCCc1csc(-c2ccc(Cl)cc2)n1 | -79.5*
CNC(=O)c1ccc(Cn2ccnc2C2CCOC(C)(C)C2)cc1 (centres undefined) | 5.1
Cc1cccc(-c2nc(Cn3nnc(C(=O)NCc4ccc(F)c(Cl)c4)c3C)c(C)o2)c1 | -93.3*
COc1ccc(-c2nccc(C(F)(F)F)n2)cn1 | 61.8
COc1ccc(CN2CCN(c3c(F)cccc3C(O)c3nccn3C)CC2)cc1 (centres undefined) | -3.1
CCOc1ccc(-c2nc(CN3CCN(C(=O)Nc4cc(C)cc(C)c4)CC3)c(C)o2)cc1 | 1.2
CCOc1ccc(C2CCCN2C(=O)CNc2ccc3nnc(C)n3n2)cc1 (centres undefined) | 0.4
SMILES | Tg IFNy HTS
O=C(OCc1ccc(Cl)cc1Cl)c1ccc2ccccc2n1 | 44.6
CNC(=O)Cn1cc(-c2cccc3ccnn23)cn1 | 3.4
CCc1cc(=O)oc2cc(OCC=C(C)C)ccc12 | 21.3
Cc1ccc2c(C)c(C(=O)N3CCCC4(CC3)CNC(=O)O4)oc2c1 (centres undefined) | 0.0
C[C@@H]1CN([C@@H](C)CO)C(=O)Cc2cc(N(C)C)ccc2O[C@H]1CN(C)Cc1ccc(-c2ccccc2)cc1 | 68.7
OCCn1ccnc1-c1ccc(-c2ccccc2Cl)o1 | 157.4
C=CCNC(=O)NC1(C)CCS(=O)(=O)C1 (centres undefined) | 6.5
CCn1c(=O)c(C(=O)Nc2cccc(C)n2)c(O)c2ccccc21 | 74.1
CN(C)C(=O)N1CC2(COC(C(=O)NCCc3cccnc3)C2)c2ccccc21 (centres undefined) | -1.9
CN1C(=O)C(CCC(=O)O)c2ccccc21 (centres undefined) | 27.1
CC1(C)NC(=O)N(Cc2ccc(NC(=O)c3cc(-c4ccccc4F)no3)cc2)C1=O | 29.2
COc1ccc(CCNC(=O)c2nc(-c3cccc(F)c3)n3c2CCCCC3)cc1OC | -115.2*
CCn1c(C2CCCN(Cc3ccccc3Cn3cccn3)C2)n[nH]c1=O (centres undefined) | -2.0
CCCC(Nc1nc(-c2cccnc2)nc2c1cnn2C)c1cccs1 (centres undefined) | -50.9
C=CCN1CCCC1C(=O)N1CCn2nc(C(=O)Nc3ccccc3)cc2C1 (centres undefined) | 0.7
COc1cccc(OC)c1C(=O)N1CCN(C(=O)c2cnc(N)nc2C)CC1 | -0.9
Clc1ccc(CO/N=C(\Cn2ccnc2)c2ccc(Cl)cc2Cl)c(Cl)c1 | -83.5*!
CC(C)C(=O)N1CCC2(CC1)Nc1ccc(Cl)cc1-n1cccc12 | 45.4
COc1cc2cc(C)c(SCC(=O)N3CC(=O)Nc4ccccc43)nc2cc1OC | 8.8
OCC1(Cc2cccc(C(F)(F)F)c2)CCN(c2ccc3ccccc3n2)CC1 | 0.0
C[C@@H]1CN([C@@H](C)CO)C(=O)c2cccc(NC(=O)Nc3ccc(F)cc3)c2O[C@@H]1CN(C)S(=O)(=O)c1ccc(Cl)cc1 | -17.1
CSc1cccc(NC(=O)N2CCc3nc(CNC(=O)C4CCC4)n(C)c3C2)c1 | -27.7
CCOc1ccc(C(=O)N2CCC3(CC2)NC(=O)c2cc(F)ccc2N3CC)cc1 | 37.0
COc1ccc(C(=O)CC2(O)C(=O)Nc3ccc(C)cc32)c(OC)c1 (centres undefined) | 12.4
